The text below walks through data of PubChem BioAssay (NCI).

About 83,000 compounds went through this panel and 20% of them were active in at least one assay; those are over-represented in the sample as a whole.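 Values shown are percent growth following 48 h exposure of cells in 96-well plates to a single concentration of compound; below 10 was considered active.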 A number with no mark means an inactive call. Active and inactive are the calls of the source.

Test systems include NCI-H23 lung; NCI-H226 lung; NCI-H322M lung; NCI-H460 lung; HOP-92 NSCLC; A549/ATCC NSCLC; 786-0 renal; COLO 205 colon; NCI-H522 lung; HOP-62 NSCLC.
Holding throughout (experiment): NCI-60 one-dose screen, 48 h (100 = growth as untreated, 0 = no growth, -100 = all killed)
Holding throughout (conditions): 10 µM

Consider `O=C1/C(=C/c2cccc(F)c2)Cc2ccccc21`, for which the growth in the assay on NCI-H23 lung was 101%; with NCI-H226 lung, 105%; with NCI-H322M lung, 94.4%; with NCI-H460 lung, 107%; in the assay on HOP-92 NSCLC it was 73.5%; in the assay with A549/ATCC NSCLC, 87.7%. The growth in the assay on 786-0 renal is 98.1%; with COLO 205 colon, 124%.
Regarding `IC(I)I`, the growth was 102% with NCI-H23 lung; 100% in the assay with NCI-H226 lung; 102% in the assay on NCI-H322M lung; 109% in the assay with NCI-H460 lung; 119% with NCI-H522 lung; 102% with A549/ATCC NSCLC. In the assay on 786-0 renal, the growth is 101%.
Turning to `CCN(CC)CCCC(Nc1c2ccc(Cl)cc2nc2ccc(OC)cc12)c1ccc(F)cc1` (stereo not drawn), the growth in the assay on NCI-H23 lung is 86.9%; in the assay on NCI-H226 lung, 94.1%; in the assay on NCI-H322M lung, 14.7%; in the assay with NCI-H460 lung, -17.8% (active); in the assay with NCI-H522 lung, -24.3% (active); with A549/ATCC NSCLC, 18.4%. Moreover, in the assay with 786-0 renal, the growth is -70.8% (active).
`c1ccc(CCCCc2ccc3ccccc3n2)cc1`: the growth in the assay with NCI-H23 lung is 102%; in the assay with NCI-H226 lung it was 94.8%; with NCI-H322M lung it was 99.7%; with NCI-H460 lung it was 105%; with NCI-H522 lung, 75.3%; in the assay on A549/ATCC NSCLC, 98.5%. Further, in the assay with 786-0 renal, the growth is 102%.
Take `CCOC(=O)c1cocc1C(=O)O`: the growth with NCI-H23 lung was 109%; with NCI-H226 lung, 102%; in the assay with NCI-H322M lung, 110%; in the assay on NCI-H460 lung, 104%; in the assay with NCI-H522 lung it was 106%; with A549/ATCC NSCLC, 101%. Also, the growth was 103% in the assay on 786-0 renal and 108% in the assay with COLO 205 colon.
Take `C=C1CCC2(C#N)[C@H]3[C@H](CC[C@@H]2C)[C@@H](C)C[C@@H](CC(C)(C)NC(=O)CN2CCC2=O)[C@H]13` (stereo partly drawn): the growth was 60.3% with NCI-H23 lung; 60.6% in the assay with NCI-H226 lung; 96.1% in the assay with NCI-H322M lung; 52.1% in the assay on NCI-H460 lung; 46.6% in the assay on NCI-H522 lung; 67.3% with A549/ATCC NSCLC. Moreover, the growth in the assay with COLO 205 colon is 54%.
As to `COc1cc(-c2ccc[nH]2)[nH]c1/C=C1\N=C(C)C(C(=O)NC(C)C)=C1C`, the growth in the assay on NCI-H23 lung was 40.5%; in the assay with NCI-H226 lung, 42.7%; in the assay on NCI-H322M lung, 39.2%; in the assay on NCI-H460 lung it was 9.93% (active); with NCI-H522 lung, 13.4%; in the assay with A549/ATCC NSCLC, 14.7%. The growth in the assay with 786-0 renal is 8.09% (active); in the assay with COLO 205 colon it was 26.9%.
Take `CCCC1(CN2c3ccccc3Sc3ccc(Cl)cc32)CCN(CC)C1` (stereo not drawn): the growth in the assay with NCI-H23 lung is 5.21% (active); in the assay on NCI-H226 lung, 32.4%; in the assay on NCI-H322M lung it was 25.5%; with NCI-H460 lung, -100% (active); with NCI-H522 lung, -75.2% (active); in the assay with A549/ATCC NSCLC, 18.6%. In addition, the growth in the assay with 786-0 renal is -95.7% (active); in the assay with COLO 205 colon, -80.8% (active).
Regarding `CC(C)(C)c1ccc(S(=O)(=O)N[C@H]2CC[C@H]3[C@@H]4CCc5cc(O)c([N+](=O)[O-])cc5[C@H]4CC[C@]23C)cc1`, the growth is 83.5% with NCI-H23 lung; 80% with NCI-H226 lung; 77.1% in the assay on NCI-H322M lung; 45.6% in the assay with NCI-H460 lung; 65.1% in the assay on NCI-H522 lung; 48.3% in the assay with A549/ATCC NSCLC. The growth in the assay with 786-0 renal was 62.1%; with COLO 205 colon, 96.4%.
For `CCC(c1ccc(OC)cc1)C(CC)c1ccc(O)c(CN2CCN(C)CC2)c1` (stereo not drawn), the growth in the assay on NCI-H23 lung was 57.8%; with NCI-H226 lung it was 88.9%; in the assay on NCI-H322M lung, 76.1%; in the assay on NCI-H460 lung it was 51.8%; in the assay on NCI-H522 lung it was 61.9%; in the assay with 786-0 renal, 57.6%. Besides, the growth in the assay with COLO 205 colon was -83.5% (active).
As for `COC(=O)c1cc2oc(/C=C3/SC(=S)N(N)C3=O)cc2n1Cc1ccccc1`, the growth with NCI-H23 lung is 58.4%; with NCI-H226 lung it was 57%; in the assay with NCI-H322M lung it was 39.4%; in the assay with NCI-H460 lung, 40.5%; with HOP-92 NSCLC, -69% (active); in the assay with A549/ATCC NSCLC it was 53.4%. The growth in the assay with COLO 205 colon was 75%.
`C[C@]12CC[C@@H]3c4ccc(OS(=O)(=O)O)cc4CC[C@H]3[C@@H]1CC[C@@H]2NS(=O)(=O)c1ccc(-c2ccccc2)cc1`: the growth in the assay with NCI-H23 lung was 61.5%; in the assay on NCI-H226 lung, 68.4%; with NCI-H322M lung, 86.9%; with NCI-H460 lung it was 43.3%; in the assay with NCI-H522 lung it was 44.4%; in the assay on A549/ATCC NSCLC, 36.3%. The growth in the assay with 786-0 renal is 69.6%; with COLO 205 colon, 47.4%.
Turning to `CC(=O)OC1C=CC(OC(C)=O)O1` (stereo not drawn), the growth in the assay on NCI-H23 lung was 89.4%; with NCI-H226 lung, 80%; with NCI-H322M lung, 101%; with NCI-H460 lung, 96.5%; with NCI-H522 lung, 79.2%; with A549/ATCC NSCLC it was 103%. For the same compound, the growth in the assay on 786-0 renal was 94.6%; in the assay with COLO 205 colon, 97.1%.
On to `CC(C)(C)c1ccc(S(=O)(=O)N[C@H]2CC[C@H]3[C@@H]4CCc5cc(O)ccc5[C@H]4CC[C@]23C)cc1`, for which the growth in the assay on NCI-H23 lung is 50.3%; with NCI-H226 lung, 55.7%; in the assay with NCI-H322M lung it was 78.7%; with NCI-H460 lung it was 33.7%; in the assay with NCI-H522 lung, 31.8%; with A549/ATCC NSCLC it was 28.5%. The growth in the assay with 786-0 renal is 49.6%; in the assay on COLO 205 colon, 8.52% (active).
With `CC(=O)Nc1ccc(CC[C@H]2CCC/C=C/[C@@H]3C[C@H](O)C[C@H]3[C@H](O)/C=C/C(=O)O2)cc1`, the growth in the assay with NCI-H23 lung was -19% (active); in the assay on NCI-H226 lung, 10.1%; in the assay with HOP-62 NSCLC, 15.7%; with NCI-H460 lung it was 13.3%; in the assay on HOP-92 NSCLC, -15% (active); in the assay on NCI-H522 lung, -39.3% (active). In the assay with A549/ATCC NSCLC, the growth was 11.9%.
